Results as given in PubChem BioAssay (NCATS).
A number with no mark means an inactive call. Records with an inconclusive call do not appear. Where a call stands in place of a potency, no number is given. The source made the active and inactive calls. Unless noted, the call rests on the fitted dose curve; in most records, active means well fitted curve in the direction sought with a large enough effect; inconclusive means small, poorly fitted or top-dose-only effect, or another doubt; inactive means no such curve, though single readings can be large; an effect the other way counts as inactive or inconclusive.

How the values were obtained:
[1] = target: Lysosomal acid glucosylceramidase (Homo sapiens) (UniProt P04062); assay: Glucocerebrosidase-p2 (AID 348; in the data active means potency below about 10 µM; further: potency means the concentration at half of the fitted maximal effect); conditions: purified GBA, blue fluorogenic substrate, 40 min
How it was run: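 Normal human glucocerebrosidase (0.2 nM) with blue fluorogenic substrate (80 uM final) in citrate/phosphate pH 5.9 with 10mM sodium taurocholate, 0.01% tween-20; 40 min RT, NaOH/glycine stop; fluorescence Ex 365/Em 440; AC50 from a titration from 0.6 nM upwards.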

[2] = target: Cytochrome P450 1A2 (Homo sapiens) (UniProt P05177); assay: p450-cyp1a2 (AID 410; calls by dose curve; further: potency means the concentration at half of the fitted maximal effect); conditions: recombinant CYP1A2, luciferin-ME demethylation, luminescence; series mostly up to 57 µM
How it was run: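 Read-out is luminescence from luciferin produced by CYP1A2 demethylation of Luciferin-ME (100uM, at Km). Detection reagent stopped the 60 min NADPH-dependent reaction; signals were normalized to 57 uM furafylline.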

[3] = NFAT Signaling Pathway (AID 444; active means well fitted curve in either direction with a large enough effect, not every such curve was filed as active;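 further: carbachol stimulus at about its EC50 of 1 µM final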); conditions: Jurkat NFAT-bla M1, carbachol, beta-lactamase ratio, 5 h; at 7.69 µM (top of the series) unless noted
How it was run: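 Read-out: CCF4 FRET ratio (460 nm/530 nm) after 1 h RT dye loading, used for %activity and AC50 from titration series. Cells: Jurkat NFAT-β-lactamase/M1 line, treated with compound plus 1 uM carbachol for 5 h, 37 °C.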

[4] = Stat Signaling Pathway (AID 446; active means well fitted curve in either direction with a large enough effect, not every such curve was filed as active;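 further: ME-180 cervical cancer cells given 40 pM IL-6 alongside compound; SIE-controlled beta-lactamase reporter measured as 460/530 nm FRET emission ratio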); conditions: ME-180 SIE beta-lactamase reporter, IL-6 stimulated, 5 h; at 7.69 µM (top of the series) unless noted
How it was run: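 Compound effects on IL-6-induced STAT reporter activity were measured in ME-180 cells. After overnight culture, cells were co-treated with 40 pM IL-6 for 5 hrs before beta-lactamase substrate loading at room temperature.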

[5] = target: Glucocorticoid receptor (Homo sapiens) (UniProt P04150); assay: GR-GFP Redistribution (AID 450;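 active means compounds whose dose series gives a full or clear partial fitted curve of increased nuclear translocation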; further: potency means the concentration at half of the fitted maximal effect); conditions: U2OS GR-GFP nuclear translocation, laser cytometry, 2 h
[6] = target: Glucocorticoid receptor (Homo sapiens) (UniProt P04150); assay: GR-EFC Redistribution (AID 451; calls by dose curve; further: potency means the concentration at half of the fitted maximal effect); conditions: CHO-K1 GR-EFC translocation, beta-gal luminescence, 2 h
How it was run: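 Translocation of GR-ED fusion to nuclear EA restores b-gal, read by luminescence after 1 h room-temperature detection. Engineered CHO-K1 biosensor cells, 1,000/well, exposed 2 h at 37 C to titrations up to 46 uM final.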

[7] = target: Mitogen-activated protein kinase 10 (Mus musculus) (UniProt Q61831); assay: JNK3 AlphaScreen Assay (AID 530; active means well fitted curve in either direction with a large enough effect, not every such curve was filed as active;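 further: kinase came from lysate of stimulated human HepG2 cells; signal reports phosphorylation of biotinylated GST-cJun 1-79 at Ser73 with 10 µM ATP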); conditions: JNK3 lysate, c-Jun phosphorylation; series mostly up to 57.1 µM
How it was run: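 Kinase buffer: 20 mM Tris-HCl pH 7.6, 10 mM MgCl2, 1 mM DTT, 0.1 mM Na3VO4, 0.01% Tween-20; ATP 10 uM. Substrate biotin-GST-cJun(1-79), enzyme from activated HepG2 lysates. Detection by Ser73 phospho-antibody AlphaScreen.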

[8] = target: 3',5'-cyclic-AMP phosphodiesterase 4B (Homo sapiens) (UniProt Q07343); assay: qHTS Assay for Inhibitors of PDE-IV (AID 607; active means well fitted activation curve with a large enough effect in the main read-out, with a control signal flat, not every such curve was filed as active; further: potency means the concentration at half of the fitted maximal effect); conditions: HEK293 ACTOne CNG channel cells, membrane potential fluorescence; series mostly up to 22.9 µM
How it was run: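 ACTOne HEK293 cells carry a modified cAMP-gated CNG channel and express endogenous PDE4; plated 1000 cells/well, compounds up to 22.9 uM final. Membrane-potential dye fluorescence (ex 535/em 590) was read; parental cells received 10 uM forskolin + 100 uM RO 20-1724.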

[9] = qHTS Assay for Identification of Small Molecule Agonists for Hypoxia Response Element Signaling Pathway (AID 914; active means well fitted activation curve with a large enough effect in the signal ratio, with a control signal flat, not every such curve was filed as active; the % refers to the signal ratio; further: potency means the concentration at half of the fitted maximal effect); conditions: ME-180 HRE-bla reporter, beta-lactamase ratio, CoCl2, 17 h; activation: stronger effect = higher value
How it was run: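 In Opti-MEM containing 0.5% dialyzed FBS and 10 mM HEPES, ME-180 HRE-bla cells received a compound titration and EC50 CoCl2. They were incubated 17 hours, then CCF4-loaded 2.5 hours at room temperature before ratio reading.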

[10] = target: Dual specificity protein kinase CLK4 (Homo sapiens) (UniProt Q9HAZ1); assay: qHTS Assay for Inhibitors of CDC-like Kinase 4 (Kinase-Glo Assay) (AID 1770); conditions: recombinant Clk4, Kinase-Glo ATP depletion luminescence; series mostly up to 66.7 µM; further: nearly all actives have a fitted effect of over 65% in size; further: potency means the concentration at half of the fitted maximal effect
How it was run: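 Readout: Kinase-Glo luminescence from ATP left after a 4.5 h room-temperature reaction of 25 nM Clk4 with 100 uM RS peptide and 1 uM ATP (final). Buffer: 25 mM Tris pH 7.5, 10 mM MgCl2.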

[11] = target: Dual specificity protein kinase CLK4 (Homo sapiens) (UniProt Q9HAZ1); assay: qHTS Assay for Inhibitors of CDC-like Kinase 4 (ADP-Glo Assay) (AID 1771); conditions: recombinant CLK4, ADP-Glo luminescence; series mostly up to 80 µM; further: nearly all actives have a fitted effect of over 70% in size; further: potency means the concentration at half of the fitted maximal effect
How it was run: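 In this ADP-Glo format, 1 uM ATP and 100 uM RS peptide served as substrates for 25 nM Clk4 in Mg2+/EGTA/DTT/Triton buffer; reactions ran 1 hr at room temperature before luminescent ADP quantification.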

[12] = target: Dual specificity protein kinase CLK4 (Homo sapiens) (UniProt Q9HAZ1); assay: qHTS Assay for Inhibitors of CDC-like Kinase 4 (ADP-FP Assay) (AID 1795); conditions: Transcreener ADP fluorescence polarization; series mostly up to 50 µM; further: nearly all actives have a fitted effect of over 60% in size; further: potency means the concentration at half of the fitted maximal effect;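 on activity change, negative = inhibition: recombinant human CLK4 phosphorylating RS repeat peptide at 1 µM ATP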
How it was run: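 FP readout: Orange Transcreener ADP2 tracer (4 nM) plus ADP antibody, read after 30 min at room temperature. Kinase step: 6.25 nM Clk4, 100 uM RS peptide, 1 uM ATP, pH 7.5, 1 h.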

[13] = Primary qHTS for small molecule stabilizers of the endoplasmic reticulum resident proteome: Secreted ER Calcium Modulated Protein (SERCaMP) assay (AID 1508630); conditions: SH-SY5Y GLuc-SERCaMP (Gaussia luciferase released on ER calcium loss) secretion, thapsigargin, luminescence; series mostly up to 38.4 µM
How it was run: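 The SH-SY5Y reporter protocol was run at 3 concentrations up to 38.3 uM (primary) or 11 concentrations (follow-up): 16 h compound, 100 nM thapsigargin for 4 h, then extracellular luciferase luminescence.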

[14] = AP1 Signaling Pathway (AID 357; active means well fitted curve in either direction with a large enough effect, not every such curve was filed as active); conditions: ME-180 (cervical carcinoma) AP-1-bla reporter, EGF-induced, beta-lactamase ratio, 5 h; at 7.69 µM (top of the series) unless noted
How it was run: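 Modulation of EGF-driven AP-1 transcription was assessed with a beta-lactamase reporter in ME-180 cells. Compound and EC50 EGF were co-incubated 5 hours at 37 °C before 2.5-hour CCF4 loading at room temperature and dual-emission reading.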

[15] = target: Ubiquitin carboxyl-terminal hydrolase 1 (Homo sapiens) (UniProt O94782); assay: Inhibitors of USP1/UAF1: Pilot qHTS (AID 504865); conditions: purified USP1/UAF1, Ub-rhodamine cleavage fluorescence; series mostly up to 54.9 µM; further: nearly all actives have a fitted effect of over 35% in size; further: potency means the concentration at half of the fitted maximal effect;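 on activity change, negative = inhibition: rhodamine fluorescence freed from ubiquitin-rhodamine substrate followed over time; top concentration of the series differs between compounds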
How it was run: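 1nM USP1/UAF1 + cpd, 15 min RT; start w/ Ub-Rho 150nM final; kinetic FL 480/540 nm, 6 reads q60 s. Buffer 50mM HEPES pH 7.8, 0.5mM EDTA, 1mM TCEP, 0.01% Tween-20, 0.1 mg/ml BSA.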

[16] = target: Cytochrome P450 3A4 (Homo sapiens) (UniProt P08684); assay: qHTS Assay for Activators of Cytochrome P450 3A4 (AID 885); conditions: recombinant CYP3A4, Luciferin-PPXE luminescence, 60 min; series mostly up to 57.1 µM; further: nearly all actives have a fitted effect of over 65% in size
How it was run: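 CYP3A4 activity: Luciferin-PPXE O-dealkylation, 25uM substrate, 200mM KPO4, RT throughout. Read-out is luciferase luminescence; higher values reflect activation.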

[17] = target: Cytochrome P450 2C19 (Homo sapiens) (UniProt P33261); assay: qHTS Assay for Inhibitors and Substrates of Cytochrome P450 2C19 (AID 899); conditions: recombinant CYP2C19, luciferin-H EGE luminescence; series mostly up to 57.1 µM; further: potency means the concentration at half of the fitted maximal effect; nearly all actives have a fitted effect of over 60% in size
How it was run: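 5nM enzyme + 10uM Luciferin-H EGE (=KM), 50mM KPO4; cpd pin-transferred, 10 min 37C; NADPH regen, 60 min 37C; stopped w/ luciferin detection reagent, 20 min; luminescence. Normalized to 57uM ketoconazole (AC100).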

Sequence of 3',5'-cyclic-AMP phosphodiesterase 4B (Homo sapiens) (Q07343 whole entry, looked up): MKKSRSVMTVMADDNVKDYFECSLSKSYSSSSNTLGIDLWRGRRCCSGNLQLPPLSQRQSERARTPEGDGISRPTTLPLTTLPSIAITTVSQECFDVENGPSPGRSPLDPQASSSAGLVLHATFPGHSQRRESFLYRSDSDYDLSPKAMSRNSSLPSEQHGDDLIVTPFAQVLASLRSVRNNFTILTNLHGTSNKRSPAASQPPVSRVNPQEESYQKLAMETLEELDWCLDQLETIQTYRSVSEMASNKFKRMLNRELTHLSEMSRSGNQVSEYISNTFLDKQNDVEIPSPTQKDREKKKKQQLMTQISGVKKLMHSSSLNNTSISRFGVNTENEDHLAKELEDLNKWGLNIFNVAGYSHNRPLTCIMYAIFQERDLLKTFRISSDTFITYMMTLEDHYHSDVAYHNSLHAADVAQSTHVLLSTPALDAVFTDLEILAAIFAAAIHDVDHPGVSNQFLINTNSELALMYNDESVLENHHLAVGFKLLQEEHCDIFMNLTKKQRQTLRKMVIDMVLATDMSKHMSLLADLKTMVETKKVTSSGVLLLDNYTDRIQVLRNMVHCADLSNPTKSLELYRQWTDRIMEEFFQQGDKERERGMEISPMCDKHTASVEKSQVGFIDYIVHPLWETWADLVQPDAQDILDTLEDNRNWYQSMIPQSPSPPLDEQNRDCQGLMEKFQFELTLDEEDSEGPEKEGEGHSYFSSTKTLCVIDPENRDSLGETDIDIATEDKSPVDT
Sequence of Cytochrome P450 1A2 (Homo sapiens) (P05177 whole entry, looked up): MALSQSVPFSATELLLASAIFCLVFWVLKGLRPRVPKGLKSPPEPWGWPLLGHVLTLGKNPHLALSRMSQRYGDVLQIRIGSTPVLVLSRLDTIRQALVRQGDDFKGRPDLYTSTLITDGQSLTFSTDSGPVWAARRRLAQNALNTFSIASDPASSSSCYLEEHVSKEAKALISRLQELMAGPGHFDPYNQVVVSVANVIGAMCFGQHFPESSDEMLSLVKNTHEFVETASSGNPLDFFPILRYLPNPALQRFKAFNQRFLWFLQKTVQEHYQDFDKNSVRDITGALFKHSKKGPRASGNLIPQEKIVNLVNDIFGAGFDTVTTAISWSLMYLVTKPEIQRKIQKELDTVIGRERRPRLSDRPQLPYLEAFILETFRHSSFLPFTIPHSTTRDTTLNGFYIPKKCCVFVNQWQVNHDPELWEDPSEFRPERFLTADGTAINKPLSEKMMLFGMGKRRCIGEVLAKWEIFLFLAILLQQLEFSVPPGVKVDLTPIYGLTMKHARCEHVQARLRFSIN
Sequence of Glucocorticoid receptor (Homo sapiens) (P04150 whole entry, looked up, the tested form may be a part): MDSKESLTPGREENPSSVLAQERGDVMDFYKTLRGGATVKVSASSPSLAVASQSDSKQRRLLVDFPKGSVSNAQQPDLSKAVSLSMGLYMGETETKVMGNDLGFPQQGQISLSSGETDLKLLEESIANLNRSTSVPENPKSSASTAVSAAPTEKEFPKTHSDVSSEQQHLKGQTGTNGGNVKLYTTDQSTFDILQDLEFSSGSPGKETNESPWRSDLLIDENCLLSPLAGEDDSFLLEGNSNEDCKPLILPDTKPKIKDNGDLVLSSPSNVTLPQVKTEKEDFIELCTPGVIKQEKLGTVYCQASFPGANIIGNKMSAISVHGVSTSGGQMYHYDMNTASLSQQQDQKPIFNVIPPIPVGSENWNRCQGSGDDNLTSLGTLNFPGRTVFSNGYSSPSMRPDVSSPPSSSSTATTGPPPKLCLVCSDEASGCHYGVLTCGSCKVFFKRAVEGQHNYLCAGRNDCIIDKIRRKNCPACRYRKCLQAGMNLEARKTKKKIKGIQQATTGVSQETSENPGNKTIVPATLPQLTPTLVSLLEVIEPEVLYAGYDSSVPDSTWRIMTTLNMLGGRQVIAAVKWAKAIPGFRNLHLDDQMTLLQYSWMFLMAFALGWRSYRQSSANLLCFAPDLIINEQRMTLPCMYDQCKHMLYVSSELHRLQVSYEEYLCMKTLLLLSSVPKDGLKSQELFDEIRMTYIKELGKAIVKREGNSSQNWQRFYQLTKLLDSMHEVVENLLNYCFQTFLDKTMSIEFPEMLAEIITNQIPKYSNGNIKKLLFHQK
Sequence of Ubiquitin carboxyl-terminal hydrolase 1 (Homo sapiens) (O94782 whole entry, looked up): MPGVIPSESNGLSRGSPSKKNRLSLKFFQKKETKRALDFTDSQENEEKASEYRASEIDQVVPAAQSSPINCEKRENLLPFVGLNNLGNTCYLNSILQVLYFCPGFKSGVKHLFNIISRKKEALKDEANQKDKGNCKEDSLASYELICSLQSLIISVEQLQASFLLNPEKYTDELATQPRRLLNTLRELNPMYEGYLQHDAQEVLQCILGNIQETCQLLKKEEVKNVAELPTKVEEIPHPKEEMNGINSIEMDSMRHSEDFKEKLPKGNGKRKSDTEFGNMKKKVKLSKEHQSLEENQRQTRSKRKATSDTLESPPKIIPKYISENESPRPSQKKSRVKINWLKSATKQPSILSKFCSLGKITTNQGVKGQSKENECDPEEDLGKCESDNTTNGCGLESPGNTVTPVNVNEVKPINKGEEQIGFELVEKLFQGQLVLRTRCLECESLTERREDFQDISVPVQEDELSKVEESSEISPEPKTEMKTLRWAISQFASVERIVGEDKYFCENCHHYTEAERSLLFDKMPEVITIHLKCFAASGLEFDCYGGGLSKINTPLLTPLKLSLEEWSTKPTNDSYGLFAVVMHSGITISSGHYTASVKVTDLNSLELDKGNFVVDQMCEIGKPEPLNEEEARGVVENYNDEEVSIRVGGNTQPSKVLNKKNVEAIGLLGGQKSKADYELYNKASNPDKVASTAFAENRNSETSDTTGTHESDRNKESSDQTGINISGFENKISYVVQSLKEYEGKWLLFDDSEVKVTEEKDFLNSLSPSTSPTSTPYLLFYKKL
Sequence of Dual specificity protein kinase CLK4 (Homo sapiens) (Q9HAZ1 whole entry, looked up): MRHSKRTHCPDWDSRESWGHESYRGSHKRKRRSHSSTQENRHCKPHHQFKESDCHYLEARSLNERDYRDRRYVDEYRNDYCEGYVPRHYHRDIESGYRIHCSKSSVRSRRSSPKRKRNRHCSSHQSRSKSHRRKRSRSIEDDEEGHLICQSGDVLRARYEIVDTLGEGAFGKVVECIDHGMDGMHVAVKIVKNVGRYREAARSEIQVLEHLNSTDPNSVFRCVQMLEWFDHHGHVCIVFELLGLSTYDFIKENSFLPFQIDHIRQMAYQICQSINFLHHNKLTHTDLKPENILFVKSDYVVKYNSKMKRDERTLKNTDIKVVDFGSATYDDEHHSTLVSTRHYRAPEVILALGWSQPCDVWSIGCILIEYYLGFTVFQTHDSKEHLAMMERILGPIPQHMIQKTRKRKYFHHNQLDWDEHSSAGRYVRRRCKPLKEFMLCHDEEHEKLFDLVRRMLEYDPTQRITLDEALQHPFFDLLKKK
Sequence of Cytochrome P450 3A4 (Homo sapiens) (P08684 whole entry, looked up): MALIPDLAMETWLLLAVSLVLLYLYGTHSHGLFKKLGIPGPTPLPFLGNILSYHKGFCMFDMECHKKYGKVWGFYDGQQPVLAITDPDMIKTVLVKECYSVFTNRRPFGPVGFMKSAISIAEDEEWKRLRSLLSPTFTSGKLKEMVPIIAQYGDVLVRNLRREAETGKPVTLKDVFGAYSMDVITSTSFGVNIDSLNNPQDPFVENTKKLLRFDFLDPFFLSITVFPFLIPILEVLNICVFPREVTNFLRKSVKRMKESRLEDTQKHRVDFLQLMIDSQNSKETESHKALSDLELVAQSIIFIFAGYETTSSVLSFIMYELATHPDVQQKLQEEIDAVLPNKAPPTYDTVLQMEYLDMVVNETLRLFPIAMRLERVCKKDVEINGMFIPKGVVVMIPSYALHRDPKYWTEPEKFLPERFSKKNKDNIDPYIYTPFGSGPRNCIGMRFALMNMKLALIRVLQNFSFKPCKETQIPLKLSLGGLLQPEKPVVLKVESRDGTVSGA
Sequence of Lysosomal acid glucosylceramidase (Homo sapiens) (P04062 whole entry, looked up): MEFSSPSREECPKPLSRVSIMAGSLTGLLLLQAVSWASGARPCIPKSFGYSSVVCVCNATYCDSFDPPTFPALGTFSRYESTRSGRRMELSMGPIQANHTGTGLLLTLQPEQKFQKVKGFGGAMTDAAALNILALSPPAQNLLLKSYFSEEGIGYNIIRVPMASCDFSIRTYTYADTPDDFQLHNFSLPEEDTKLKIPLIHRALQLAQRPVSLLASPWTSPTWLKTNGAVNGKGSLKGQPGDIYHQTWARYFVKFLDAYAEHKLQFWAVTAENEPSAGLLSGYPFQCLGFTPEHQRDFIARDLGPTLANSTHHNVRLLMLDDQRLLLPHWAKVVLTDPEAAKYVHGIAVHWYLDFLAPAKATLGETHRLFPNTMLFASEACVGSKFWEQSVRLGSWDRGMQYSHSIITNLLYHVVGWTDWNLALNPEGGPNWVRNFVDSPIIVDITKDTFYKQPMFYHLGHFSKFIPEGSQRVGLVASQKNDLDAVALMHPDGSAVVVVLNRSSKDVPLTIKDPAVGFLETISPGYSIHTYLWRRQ
Sequence of Cytochrome P450 2C19 (Homo sapiens) (P33261 whole entry, looked up): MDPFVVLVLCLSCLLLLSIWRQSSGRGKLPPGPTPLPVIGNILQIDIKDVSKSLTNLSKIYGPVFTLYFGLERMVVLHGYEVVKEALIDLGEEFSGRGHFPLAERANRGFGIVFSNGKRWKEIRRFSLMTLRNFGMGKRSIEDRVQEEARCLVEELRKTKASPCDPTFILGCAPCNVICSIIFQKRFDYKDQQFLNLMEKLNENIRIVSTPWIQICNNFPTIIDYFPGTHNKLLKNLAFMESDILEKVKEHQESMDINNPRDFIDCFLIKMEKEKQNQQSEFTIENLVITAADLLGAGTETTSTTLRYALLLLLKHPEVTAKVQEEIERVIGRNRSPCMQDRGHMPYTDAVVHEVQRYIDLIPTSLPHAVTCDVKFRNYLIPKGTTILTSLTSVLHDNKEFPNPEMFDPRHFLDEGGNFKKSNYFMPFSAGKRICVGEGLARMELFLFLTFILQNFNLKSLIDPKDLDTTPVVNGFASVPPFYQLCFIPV

Row | SMILES | Potency [1] | Potency [2] | activity change, negative = inhibition [3] | activity, negative = inhibition [4] | Potency [5] | Potency [6] | Potency [7] | Potency [8] | Potency [9] | Potency [10] | Potency [11] | Potency [12] | outcome [13] | activity change, negative = inhibition [14] | Potency [15] | Potency [16] | activation [9] | Potency [17]
1 | COc1ccc(-c2nc3cnc(N4CCOCC4)nc3n(CCc3ccccc3)c2=O)cc1 | > 11.4 µM | 10 µM (active) | 119% [activator] (active) | 92.5% [activator] (active) | > 9.22 µM | > 46 µM | inactive | inactive | 1.26 µM (active) | inactive | inactive | inactive | inactive |  |  |  |  | 
2 | Cc1noc(C)c1-c1nc(N(C)Cc2ccco2)c2ccccc2n1 | > 11.4 µM |  |  | -25.7% | > 46 µM | > 46 µM |  | inactive |  | 28.2 µM (active) | 35.5 µM (active) | inactive | inactive | -1.42% | inactive |  |  | 
3 | Cn1cc(-c2nc3cncnc3n(Cc3ccccc3Cl)c2=O)c2ccccc21 | > 11.4 µM | 3.16 µM (active) | 3.77% |  | > 9.22 µM | > 46 µM |  | inactive |  | inactive | inactive | inactive | inactive |  | inactive | inactive | 15.7% | 
4 | Cc1noc(C)c1-c1ccc2ncnc(Nc3ccccc3)c2c1 | > 11.4 µM |  |  |  | > 46 µM | > 46 µM | inactive | inactive |  | 6.31 µM (active) | 7.94 µM (active) | 10 µM (active) | inactive | -6.37% |  |  |  | 
5 | O=c1c(CCc2ccccc2)nc2cncnc2n1Cc1ccccc1Cl | > 11.4 µM | 12.6 µM (active) | -6.53% | -12.1% | > 46 µM | > 46 µM | inactive |  |  | inactive | inactive | inactive | inactive |  | inactive | inactive |  | 5.01 µM (active)
6 | CN(C)c1ncc2nc(-c3cc(F)cc(F)c3)c(=O)n(C)c2n1 | > 11.4 µM |  | 2.93% |  | > 9.22 µM | > 46 µM | inactive | inactive |  | inactive | inactive | inactive | inactive | 13.4% | inactive |  |  | 
7 | COCCn1c(=O)c(-c2ccc(F)cc2)nc2cnc(N(C)C)nc21 | > 11.4 µM |  | 10.7% |  | > 9.22 µM | > 46 µM |  | 1.58 µM (active) |  | inactive | inactive | inactive | inactive | -1.02% | inactive |  |  | 
8 | O=c1c(-c2ccc(F)cc2)nc2cnc(N3CCOCC3)nc2n1CCc1ccccc1 | > 11.4 µM |  | 103% [activator] (active) |  | > 9.22 µM | > 46 µM |  | inactive | 0.501 µM (active) | inactive | inactive | inactive | inactive | 79.3% [activator] (active) | inactive |  |  | 
9 | COc1ccc(CNc2nc(-c3ccc(N(C)C)cc3)nc3ccccc23)c(OC)c1 | > 11.4 µM |  |  | 23.2% | > 46 µM | > 46 µM | inactive | inactive |  | inactive | inactive | inactive | inactive | 5.6% | inactive | inactive |  | 
10 | FC(F)(F)c1ccccc1-c1nccc(NCCN2CCOCC2)n1 | > 11.4 µM |  |  | -13.3% | > 46 µM | > 46 µM | inactive | inactive |  | inactive | inactive | inactive | inactive | 27.9% | inactive | inactive |  | 
11 | Fc1ccc(Nc2ncnc3ccc(-c4ccoc4)cc23)cc1 | > 11.4 µM | 1 µM (active) | 10.4% | -22.9% | > 46 µM | > 46 µM | inactive |  |  | 0.631 µM (active) | 0.708 µM (active) | 0.355 µM (active) | inactive |  | inactive | inactive |  | 
12 | COc1ncc2nc(C)c(=O)n(CCc3ccccc3)c2n1 | > 11.4 µM | 2 µM (active) | -3.03% | -12.2% | > 9.22 µM | > 46 µM | inactive |  |  | inactive | inactive | inactive | inactive |  | inactive | inactive |  | 
13 | CN(C)c1ncc2nc(-c3cccs3)c(=O)n(Cc3cccs3)c2n1 | > 11.4 µM |  |  |  | > 9.22 µM | > 46 µM | inactive | inactive |  | inactive | inactive | inactive | inactive | 21.5% | inactive | inactive |  | 
14 | COc1cccc(Nc2ncc3nc(-c4cccs4)c(=O)n(Cc4cccs4)c3n2)c1 | > 11.4 µM |  |  | -4.04% | > 9.22 µM | > 46 µM | inactive | inactive |  | inactive | inactive | inactive | inactive | -19.6% | 20 µM (active) |  |  | 
